Results filed as inconclusive are left out. The source made the active and inactive calls. Unless noted, the call rests on the fitted dose curve; in most records, active means well fitted curve in the direction sought with a large enough effect in the repeat runs; inconclusive means weak or mixed curves; inactive means no such curve, though single readings can be large; an effect the other way counts as inactive or inconclusive.
Key:
[1] = target: Estrogen receptor beta (Homo sapiens) (UniProt Q92731); assay: qHTS assay to identify small molecule agonists of the estrogen receptor beta (ER-beta) signaling pathway (AID 1259377; active means well fitted activation curve with a large enough effect in the signal ratio in the repeat runs, not every such curve was filed as active; the % refers to the signal ratio)
Procedure, shortened: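 ER-beta-UAS-bla HEK293T (GripTite) cells carrying a UAS-driven beta-lactamase reporter, in medium with 2% charcoal-stripped FBS, were exposed to compounds for 16 hr at 37C; LiveBLAzer B/G FRET substrate was then added and fluorescence read after 2 hours at room temperature.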

[2] = target: Estrogen receptor beta (Homo sapiens) (UniProt Q92731); assay: qHTS assay to identify small molecule antagonists of the estrogen receptor beta (ER-beta) signaling pathway (AID 1259378; active means well fitted inhibition curve with a large enough effect in the signal ratio in the repeat runs, not every such curve was filed as active; the % refers to the signal ratio)
Procedure, shortened: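 Antagonist mode: compounds added to beta-lactamase reporter HEK293T ER-beta-UAS cells stimulated with E2 (1nM final), 16 hr at 37C. LiveBLAzer B/G FRET substrate, 2 hours room temperature, fluorescence read-out.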

[3] = qHTS assay to identify small molecule agonists of the androgen receptor (AR) signaling pathway in the presence of an antagonist - cell viability counter screen (AID 1259379);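 further: MDA-kb2 human breast cancer cells carrying an MMTV luciferase reporter; series mostly up to about 92 µM; nearly all actives have a fitted effect of over 25% in size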
Procedure, shortened: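 A CellTiter-Fluor read-out measured viability of MDA-kb2 reporter cells (MMTV promoter with AR and GR response elements). Treatment: nilutamide 3.0uM final with compounds at 15 concentrations, 16 hr, 37C, 0% CO2.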

[4] = qHTS assay to identify small molecule antagonists of the estrogen receptor beta (ER-beta) signaling pathway - cell viability counter screen (AID 1259382); further: series mostly up to about 92 µM; nearly all actives have a fitted effect of over 55% in size
Procedure, shortened: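 Agonist-stimulated (1nM E2) ER-beta-UAS-bla HEK293T cells are incubated with library compounds for 16 hr at 37C. Cell viability is then assessed in the reporter-assay wells by adding CellTiter-Glo and reading luminescence after 30 min.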

[5] = target: Estrogen receptor (Homo sapiens) (UniProt P03372); assay: qHTS assay to identify small molecule agonists of the estrogen receptor alpha (ER-alpha) signaling pathway in the presence of an antagonist (AID 1259383; calls by dose curve; further: top concentration of the series differs between compounds; nearly all actives have a fitted effect of over 15% in size)
Procedure, shortened: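 Using VM7Luc4E2 cells seeded 24hr before treatment, antagonist ICI-182,780 (10.0nM final) was added, followed by compounds at 15 concentrations. Plates incubated 22hr; ONE-Glo luminescence quantified reporter activity.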

[6] = qHTS assay to identify small molecule agonists of the estrogen receptor alpha (ER-alpha) signaling pathway in the presence of an antagonist - cell viability counter screen (AID 1259386);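 further: series mostly up to about 92 µM; cells exposed to compounds for 22 h at 37 °C before the viability read; nearly all actives have a fitted effect of over 30% in size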
Procedure, shortened: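 ICI-182,780 at 10.0nM final accompanies the compound titration (15 concentrations, 22hr, 37C) on VM7Luc4E2 cells. The CellTiter-Fluor fluorescence readout runs in the same wells as the luciferase assay.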

[7] = target: Progesterone receptor (Homo sapiens) (UniProt P06401); assay: qHTS assay to identify small molecule antagonists of the progesterone receptor (PR) signaling pathway (AID 1346795; active means well fitted inhibition curve with a large enough effect in the signal ratio in the repeat runs, not every such curve was filed as active; the % refers to the signal ratio)
Procedure, shortened: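 PR-UAS-bla HEK293T cells carrying a UAS-driven beta-lactamase reporter were plated in medium with 2% charcoal-stripped FBS and rested 6 hr at 37C. Compounds were added with 1 nM R5020 (final) for 16 hr, then FRET substrate loaded 2 hr at room temperature.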

[8] = qHTS assay to identify small molecule antagonists of the progesterone receptor (PR) signaling pathway - cell viability counter screen (AID 1346798); further: series mostly up to about 92 µM; nearly all actives have a fitted effect of over 50% in size
Procedure, shortened: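 PR-UAS-bla HEK293T cells in medium with 2% charcoal-stripped FBS were treated with compounds plus R5020 for 16 hr at 37C. Cell viability was then read by CellTiter-Glo luminescence after 30 min at room temperature in the same wells.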

[9] = qHTS assay to identify small molecule antagonists of the TGF-beta/Smad signaling pathway - cell viability counter screen (AID 1346824); further: nearly all actives have a fitted effect of over 50% in size
Procedure, shortened: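 Cytotoxicity counter-screen run in the same wells as the beta-lactamase Smad reporter read: CellTiter-Glo luminescence after 30 min at room temperature. HEK 293T SBE-bla cells had 5 hr compound exposure at 37 C with TGF-beta1 (0.25 ng/mL stock).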

[10] = target: Thyrotropin-releasing hormone receptor (Homo sapiens) (UniProt P34981); assay: qHTS assay to identify small molecule antagonists of the thyrotropin-releasing hormone receptor (TRHR) signaling pathway (AID 1346877; active means well fitted inhibition curve with a large enough effect in the repeat runs, not every such curve was filed as active; further: series mostly up to about 51 µM)
Procedure, shortened: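 Screening used HEK293 cells engineered with TRHR, with a brief 5 min room-temperature compound exposure preceding addition of TRH to 1 nM. The read-out was kinetic calcium-dye fluorescence, concentration-response from 15 doses in triplicate.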

[11] = qHTS assay to identify small molecule agonists of the estrogen receptor beta (ER-beta) signaling pathway - cell viability counter screen (AID 1259380); further: nearly all actives have a fitted effect of over 30% in size
Procedure, shortened: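 Cells used were ER-beta-UAS-bla HEK293T in medium with 2% charcoal-stripped FBS. They were treated for 16 hr at 37C. Viability came from CellTiter-Glo luminescence.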

[12] = qHTS assay to identify small molecule agonists or antagonists of the thyroid stimulating hormone receptor (TSHR) signaling pathway - wild type cell line counter screen (AID 1259384; calls by dose curve)
Procedure, shortened: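 Counter screen in untransfected Hek293: compounds (15-point titration, triplicate) plus phosphodiesterase inhibitor Ro20-1724 added after 18 h plating; 30 min RT. Intracellular cAMP via competitive d2/cryptate immunoassay, 1 h incubation.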

[13] = target: Thyrotropin receptor (Homo sapiens) (UniProt P16473); assay: qHTS assay to identify small molecule antagonists of the thyroid stimulating hormone receptor (TSHR) signaling pathway (AID 1259385; calls by dose curve; further: nearly all actives have a fitted effect of over 20% in size)
Procedure, shortened: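 Antagonist mode: compound-treated TSHR-expressing HEK293 cells were stimulated with 1.5 ng/mL TSH (final) in presence of Ro20-1724 for 30 min at RT. HTRF cAMP detection after 1 h; each compound tested at 15 concentrations, triplicate.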

[14] = target: Progesterone receptor (Homo sapiens) (UniProt P06401); assay: qHTS assay to identify small molecule agonists of the progesterone receptor (PR) signaling pathway (AID 1346784; calls by dose curve; further: nearly all actives have a fitted effect of over 30% in size)
Procedure, shortened: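 PR-UAS-bla HEK 293T cells carrying a UAS-driven beta-lactamase reporter were seeded in medium with 2% charcoal-stripped FBS, preincubated 6 hr at 37C, then exposed to compounds in DMSO for 16 hr; agonism was read by LiveBLAzer B/G FRET fluorescence.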

[15] = qHTS assay to identify small molecule agonists of the progesterone receptor (PR) signaling pathway - cell viability counter screen (AID 1346799; calls by dose curve; further: nearly all actives have a fitted effect of over 45% in size)
Procedure, shortened: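 PR-UAS-bla HEK293T cells, 3,000 per well in medium with 2% charcoal-stripped FBS, were preincubated 6 hr at 37C, then exposed to compounds for 16 hr; viability was read as CellTiter-Glo luminescence after 30 min at room temperature.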

[16] = qHTS assay to identify small molecule agonists of the TGF-beta/Smad signaling pathway - cell viability counter screen (AID 1346829); further: top concentration of the series differs between compounds; nearly all actives have a fitted effect of over 45% in size
Procedure, shortened: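 Cytotoxicity counter screen: CellTiter-Glo luminescence (30 min, room temperature) measured in the SBE-bla HEK 293T reporter wells after 5 hr compound treatment at 37 C and the 2 hr substrate step.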

[17] = qHTS assay to identify small molecule agonists of the TGF-beta/Smad signaling pathway (AID 1346859; active means well fitted activation curve with a large enough effect in the signal ratio in the repeat runs, not every such curve was filed as active; the % refers to the signal ratio; further: series mostly up to about 77 µM)
Procedure, shortened: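 HEK 293T cells stably carrying a beta-lactamase reporter driven by the Smad binding element were seeded overnight, exposed to DMSO-dissolved compounds for 5 hr at 37 C, 5% CO2, then loaded with FRET substrate for 2 hr at room temperature.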

[18] = target: Thyrotropin-releasing hormone receptor (Homo sapiens) (UniProt P34981); assay: qHTS assay to identify small molecule agonists of the thyrotropin-releasing hormone receptor (TRHR) signaling pathway (AID 1346891; calls by dose curve; further: series mostly up to about 58 µM)
Procedure, shortened: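 TRHR-expressing HEK293 cells were plated 18 h at 37 °C/5% CO2, loaded with calcium dye 2 h at 37 °C, then given compound in DMSO; fluorescence was read kinetically for 3 min at 1 s intervals.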

[19] = Human pregnane X receptor (PXR) small molecule agonists, qHTS cell viability counter screen (AID 1346977); further: nearly all actives have a fitted effect of over 50% in size
Procedure, shortened: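 PXR-Luc HepG2 cells in medium with 5% charcoal-stripped FBS were pre-incubated 5hr, then exposed to compounds for 24hr at 37C. Viability was read in the same wells by CellTiter-Fluor fluorescence, reagent added after 23hr with a 1hr incubation.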

[20] = target: Androgen receptor (Homo sapiens) (UniProt P10275); assay: qHTS assay to identify small molecule agonists of the androgen receptor (AR) signaling pathway in the presence of an antagonist (AID 1259381; calls by dose curve; further: nearly all actives have a fitted effect of over 15% in size)
Procedure, shortened: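 Using human MDA-kb2 cells with an MMTV promoter–luciferase construct (AR and GR response elements), agonist activity is scored under 3.0uM nilutamide (final) co-treatment; 16hr incubation, 37C, luminescence readout via ONE-Glo.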

Measured: Potency

Chain of Progesterone receptor (Homo sapiens) (P06401 whole entry, looked up): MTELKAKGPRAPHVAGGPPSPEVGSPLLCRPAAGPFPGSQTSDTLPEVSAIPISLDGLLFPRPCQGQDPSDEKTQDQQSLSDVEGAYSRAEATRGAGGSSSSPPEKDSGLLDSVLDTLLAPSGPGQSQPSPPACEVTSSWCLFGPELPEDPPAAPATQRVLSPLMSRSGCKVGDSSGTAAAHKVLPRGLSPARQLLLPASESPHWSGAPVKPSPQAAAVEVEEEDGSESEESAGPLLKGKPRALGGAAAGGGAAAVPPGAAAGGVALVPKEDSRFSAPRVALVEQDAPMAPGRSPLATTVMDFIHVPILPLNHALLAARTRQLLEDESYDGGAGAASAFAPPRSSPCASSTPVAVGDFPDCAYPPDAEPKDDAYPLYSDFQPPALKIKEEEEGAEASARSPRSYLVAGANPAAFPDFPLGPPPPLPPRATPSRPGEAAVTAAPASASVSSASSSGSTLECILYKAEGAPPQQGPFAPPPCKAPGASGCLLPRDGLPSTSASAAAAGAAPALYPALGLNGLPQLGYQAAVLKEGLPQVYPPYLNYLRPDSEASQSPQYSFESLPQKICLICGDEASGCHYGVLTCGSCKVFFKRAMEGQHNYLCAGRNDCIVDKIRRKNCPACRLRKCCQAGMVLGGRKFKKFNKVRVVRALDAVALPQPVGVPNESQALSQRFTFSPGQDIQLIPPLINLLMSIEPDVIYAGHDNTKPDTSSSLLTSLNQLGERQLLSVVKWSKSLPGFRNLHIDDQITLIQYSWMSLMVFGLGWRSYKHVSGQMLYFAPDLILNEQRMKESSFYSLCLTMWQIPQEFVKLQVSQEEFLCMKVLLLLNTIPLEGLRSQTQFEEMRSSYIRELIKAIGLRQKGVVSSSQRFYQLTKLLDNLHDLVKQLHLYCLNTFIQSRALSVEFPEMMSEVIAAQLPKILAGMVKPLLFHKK
Chain of Estrogen receptor beta (Homo sapiens) (Q92731 whole entry, looked up): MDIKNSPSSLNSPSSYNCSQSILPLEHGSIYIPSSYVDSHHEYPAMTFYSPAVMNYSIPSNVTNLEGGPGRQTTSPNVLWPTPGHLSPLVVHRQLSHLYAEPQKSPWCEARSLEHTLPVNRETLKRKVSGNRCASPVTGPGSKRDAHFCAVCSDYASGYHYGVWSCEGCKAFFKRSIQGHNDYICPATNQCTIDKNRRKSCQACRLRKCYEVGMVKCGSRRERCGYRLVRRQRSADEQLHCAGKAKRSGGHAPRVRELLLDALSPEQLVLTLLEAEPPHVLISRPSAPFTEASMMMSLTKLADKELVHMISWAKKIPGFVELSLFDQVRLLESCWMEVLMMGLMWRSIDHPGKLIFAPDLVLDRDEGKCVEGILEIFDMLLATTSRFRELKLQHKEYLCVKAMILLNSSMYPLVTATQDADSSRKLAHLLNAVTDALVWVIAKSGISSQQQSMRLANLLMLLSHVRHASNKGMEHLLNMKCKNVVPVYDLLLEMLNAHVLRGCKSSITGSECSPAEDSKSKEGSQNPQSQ
Chain of Thyrotropin receptor (Homo sapiens) (P16473 whole entry, looked up): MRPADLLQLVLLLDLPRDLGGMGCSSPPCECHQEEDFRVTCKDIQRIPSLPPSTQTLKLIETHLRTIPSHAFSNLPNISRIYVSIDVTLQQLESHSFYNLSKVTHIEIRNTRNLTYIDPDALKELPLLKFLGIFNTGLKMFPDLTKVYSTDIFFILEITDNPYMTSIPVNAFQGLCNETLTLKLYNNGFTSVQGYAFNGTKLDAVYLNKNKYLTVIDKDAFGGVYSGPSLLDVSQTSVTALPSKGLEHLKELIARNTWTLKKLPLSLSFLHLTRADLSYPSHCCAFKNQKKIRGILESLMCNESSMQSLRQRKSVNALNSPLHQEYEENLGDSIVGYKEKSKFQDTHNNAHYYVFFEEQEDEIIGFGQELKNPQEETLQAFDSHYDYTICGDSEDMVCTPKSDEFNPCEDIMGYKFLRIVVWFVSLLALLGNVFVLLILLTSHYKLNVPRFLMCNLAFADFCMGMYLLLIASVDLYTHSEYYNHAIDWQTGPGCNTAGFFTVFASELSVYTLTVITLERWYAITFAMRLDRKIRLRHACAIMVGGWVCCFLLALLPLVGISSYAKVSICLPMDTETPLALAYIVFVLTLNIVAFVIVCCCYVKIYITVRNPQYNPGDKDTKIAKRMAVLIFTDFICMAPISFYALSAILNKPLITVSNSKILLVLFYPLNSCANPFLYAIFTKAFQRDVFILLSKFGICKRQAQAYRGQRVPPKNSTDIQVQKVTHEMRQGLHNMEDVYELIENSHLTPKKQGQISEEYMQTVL
Chain of Estrogen receptor (Homo sapiens) (P03372 whole entry, looked up): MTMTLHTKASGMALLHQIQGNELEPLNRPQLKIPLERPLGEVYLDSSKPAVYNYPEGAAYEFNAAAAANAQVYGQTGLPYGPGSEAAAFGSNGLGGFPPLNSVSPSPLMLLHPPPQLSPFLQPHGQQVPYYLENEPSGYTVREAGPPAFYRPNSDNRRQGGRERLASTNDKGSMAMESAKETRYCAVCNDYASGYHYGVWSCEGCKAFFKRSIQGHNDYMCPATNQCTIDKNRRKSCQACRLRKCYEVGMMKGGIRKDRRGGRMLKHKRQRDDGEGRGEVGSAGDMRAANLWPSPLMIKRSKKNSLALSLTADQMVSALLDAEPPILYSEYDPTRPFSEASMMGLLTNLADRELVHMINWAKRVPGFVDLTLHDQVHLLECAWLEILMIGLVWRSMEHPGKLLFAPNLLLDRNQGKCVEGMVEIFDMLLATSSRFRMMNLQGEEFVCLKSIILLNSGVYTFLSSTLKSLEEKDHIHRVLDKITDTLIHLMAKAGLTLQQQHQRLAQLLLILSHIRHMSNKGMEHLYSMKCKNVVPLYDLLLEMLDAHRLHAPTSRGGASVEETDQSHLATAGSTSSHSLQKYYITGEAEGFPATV
Chain of Thyrotropin-releasing hormone receptor (Homo sapiens) (P34981 whole entry, looked up): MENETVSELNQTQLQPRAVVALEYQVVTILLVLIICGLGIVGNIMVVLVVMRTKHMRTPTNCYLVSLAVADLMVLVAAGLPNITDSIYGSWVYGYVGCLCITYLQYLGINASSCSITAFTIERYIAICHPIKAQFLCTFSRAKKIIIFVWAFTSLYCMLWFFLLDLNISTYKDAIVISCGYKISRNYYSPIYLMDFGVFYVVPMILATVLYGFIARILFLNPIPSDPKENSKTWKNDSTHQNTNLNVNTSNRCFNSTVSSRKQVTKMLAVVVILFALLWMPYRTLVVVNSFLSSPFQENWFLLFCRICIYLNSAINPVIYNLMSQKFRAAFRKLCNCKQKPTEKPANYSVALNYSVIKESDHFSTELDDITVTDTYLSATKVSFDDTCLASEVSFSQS
Chain of Androgen receptor (Homo sapiens) (P10275 whole entry, looked up): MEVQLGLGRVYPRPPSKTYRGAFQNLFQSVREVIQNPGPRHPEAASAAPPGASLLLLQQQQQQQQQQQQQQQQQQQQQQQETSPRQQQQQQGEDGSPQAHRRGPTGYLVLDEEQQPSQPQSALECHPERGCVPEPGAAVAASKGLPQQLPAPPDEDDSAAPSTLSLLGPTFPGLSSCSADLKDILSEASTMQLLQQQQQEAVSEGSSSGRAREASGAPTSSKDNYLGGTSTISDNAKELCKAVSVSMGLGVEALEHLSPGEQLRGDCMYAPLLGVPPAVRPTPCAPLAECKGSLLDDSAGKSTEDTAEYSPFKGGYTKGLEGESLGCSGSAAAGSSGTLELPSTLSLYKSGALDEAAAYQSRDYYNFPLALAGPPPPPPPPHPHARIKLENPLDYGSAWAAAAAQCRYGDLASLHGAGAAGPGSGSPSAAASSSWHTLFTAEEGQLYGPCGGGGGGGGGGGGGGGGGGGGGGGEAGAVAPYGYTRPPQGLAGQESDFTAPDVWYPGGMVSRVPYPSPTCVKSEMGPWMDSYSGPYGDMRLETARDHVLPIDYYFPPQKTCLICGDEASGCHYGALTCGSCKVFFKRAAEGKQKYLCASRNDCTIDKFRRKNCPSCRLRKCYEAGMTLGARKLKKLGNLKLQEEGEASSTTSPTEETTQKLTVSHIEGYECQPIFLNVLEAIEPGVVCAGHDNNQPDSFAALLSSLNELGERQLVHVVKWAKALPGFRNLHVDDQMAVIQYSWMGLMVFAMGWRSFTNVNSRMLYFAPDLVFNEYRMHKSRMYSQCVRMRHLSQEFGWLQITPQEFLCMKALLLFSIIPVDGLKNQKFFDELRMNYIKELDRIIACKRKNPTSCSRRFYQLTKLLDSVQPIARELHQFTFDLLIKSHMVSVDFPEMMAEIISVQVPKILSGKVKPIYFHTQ

BrCC1CO1 (configuration not stated)
inactive: [1] | [2] | [3] | [4] | [5] | [6] | [7] | [8] | [9] | [10]

CCCN1CCC[C@@H]2Cc3[nH]ncc3C[C@H]21
inactive: [1] | [2] | [11] | [4] | [5] | [12] | [13] | [6] | [14] | [7] | [8] | [15] | [9] | [16] | [17] | [10] | [18] | [19]

CCCOC(=O)Cc1ccc(OCC(=O)N(CC)CC)c(OC)c1
inactive: [1] | [2] | [3] | [4] | [12] | [13] | [6] | [8] | [15] | [9] | [10] | [18] | [19]

C=C(Cl)CSC(=S)N(CC)CC
inactive: [1] | [2] | [3] | [11] | [4] | [6] | [14] | [8] | [15] | [9] | [16]

CCOc1cc(OP(=S)(OC)OC)nc(CC)n1
inactive: [1] | [2] | [3] | [4] | [5] | [6] | [14] | [7] | [8] | [15] | [9] | [16] | [17] | [10] | [19]

CCOC(=O)c1ncn2c1CN(C)C(=O)c1c(I)cccc1-2
inactive: [1] | [2] | [11] | [4] | [5] | [12] | [13] | [6] | [7] | [8] | [15] | [16] | [17] | [10] | [18] | [19]

N[C@@H](Cc1ccc(Oc2cc(I)c(O)c(I)c2)c(I)c1)C(=O)O
inactive: [1] | [2] | [3] | [4] | [5] | [6] | [8] | [9] | [16] | [17] | [10] | [19]

Cc1ccc(S(=O)(=O)N[C@@H](CCCCN)C(=O)CCl)cc1
inactive: [20]

CNC(=O)Oc1cc(C)c(N(C)C)c(C)c1
inactive: [2] | [11] | [4] | [12] | [13] | [6] | [14] | [8] | [15] | [9] | [16] | [17] | [10] | [18] | [19]

CCN1CCCC1CNC(=O)C(O)(c1ccccc1)c1ccccc1 (configuration not stated)
inactive: [3] | [11] | [4] | [12] | [13] | [6] | [14] | [7] | [8] | [15] | [16] | [17]

COP(=O)(O)OC
inactive: [3] | [11] | [4] | [5] | [13] | [6] | [14] | [7] | [8] | [15] | [9] | [17] | [10] | [18] | [19]

CON(C)C(=O)Nc1ccc(Br)cc1
inactive: [3] | [11] | [4] | [12] | [13] | [6] | [14] | [7] | [8] | [16] | [17] | [10] | [18] | [19]

Source: PubChem BioAssay (Tox21)
